Measurements: the supplement of paper PMC10127200
Counter-ions that a name gives are not always drawn.

Assays:
Assay in all cases: Euclidean distance of Cell Painting phenotypic profile (signed KS, 77 features) to DMSO centroid (dimensionless distance); 5 or 10 uM (library dependent); higher = stronger phenotypic change vs DMSO (phenoactivity)
Settings in all cases: 48 h
786-O = system: 786-O
Summary of the method: (§1)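 Harmony extracted 77 features from 20X confocal images (9 fields/well) of stained cells, scoring each as a signed Kolmogorov-Smirnov statistic against same-plate vehicle wells. The cells, five cancer lines and a healthy fibroblast line, had received library compounds for 48 h at 10 or 5 uM depending on library, with 0.1% DMSO final. Phenoactivity is the Euclidean distance from each plate-position-corrected, correlation-weighted, top-dose replicate-averaged profile to the median vehicle profile.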

A549 = system: A549
Summary of the method: as §1

DU145 = system: DU145
Summary of the method: as §1

FB = system: FB
Summary of the method: as §1

HEPG2 = system: HEPG2
Summary of the method: as §1

OVCAR4 = system: OVCAR4
Summary of the method: as §1

| Compound | Euclidean distance (786-O) | Euclidean distance (A549) | Euclidean distance (DU145) | Euclidean distance (FB) | Euclidean distance (HEPG2) | Euclidean distance (OVCAR4) |
| --- | --- | --- | --- | --- | --- | --- |
| Cc1cc(CN2CCN(c3c(Br)cnc4nc(-c5ccc(N6CCN(C)CC6)cc5)[nH]c34)CC2)no1 | 1.51 | 1.27 | 1.12 | 0.806 | 1.67 | 1.25 |
| N#Cc1ccc(C2CCCc3cncn32)cc1 (centres undefined) [Fadrozole] | 1.22 | 0.722 | 0.93 | 1.38 | 0.631 | 0.866 |
| CNCc1ccc(-c2cc(-c3nc(-c4ccc(S(=O)(=O)C(C)C)cc4)cnc3N)on2)cc1 | 3.55 | 3.91 | 3.77 | 4.87 | 3.55 | 4.32 |
| CC(C)CC(=O)Nc1cncc(-c2ccc3[nH]nc(-c4nc5cncc(-c6cccc(F)c6)c5[nH]4)c3c2)c1 | 5.07 | 2.79 | 4.73 | 4.58 | 4.73 | 3.42 |
| CN(Cc1cnc2nc(N)nc(N)c2n1)c1ccc(C(=O)N[C@@H](CCC(=O)O)C(=O)O)cc1 [Methotrexate] | 1.77 | 3.08 | 1.05 | 0.72 | 1.55 | 2.57 |
| COc1cc([C@@H]2c3cc4c(cc3[C@@H](O[C@@H]3O[C@@H]5CO[C@@H](C)O[C@H]5[C@H](O)[C@H]3O)[C@H]3COC(=O)[C@H]23)OCO4)cc(OC)c1O [Etoposide] | 4.29 | 2.57 | 3.62 | 3.88 | 4.18 | 3.21 |
| CC1(C)S[C@@H]2[C@H](NC(=O)[C@H](N)c3ccccc3)C(=O)N2[C@H]1C(=O)OCOC(=O)[C@@H]1N2C(=O)C[C@H]2S(=O)(=O)C1(C)C [Sultamicillin Tosylate] | 1.06 | 1.18 | 0.926 | 1.01 | 0.775 | 0.992 |
| Nc1c2c(nc3ccccc13)CCCC2 [Tacrine HCl] | 0.888 | 0.485 | 0.636 | 1.21 | 0.472 | 1.16 |
| CNC(=O)Nc1ccc(-c2nc(N3CC4CCC(C3)O4)c3cnn(C4CCC5(CC4)OCCO5)c3n2)cc1 | 4.15 | 3.37 | 2.25 | 4.69 | 3.38 | 4.35 |
| Cc1ccccc1N1CCN(CCc2nnc3n2CCCC3)CC1 [Dapiprazole Hydrochloride] | 1.23 | 0.715 | 0.81 | 0.786 | 1.09 | 1.17 |
| Cc1ccsc1/C=C/C1=NCCCN1C [Morantel tartrate] | 0.593 | 0.834 | 0.571 | 1.19 | 0.557 | 1.21 |
| CC(C)(S)[C@@H](N)C(=O)O [Penicillamine] | 1.02 | 1.29 | 0.756 | 1.13 | 1.02 | 1.22 |
| O=C1CCc2ccc(OCCCCN3CCN(c4cccc(Cl)c4Cl)CC3)cc2N1 [Aripiprazole] | 1.08 | 0.975 | 0.573 | 0.979 | 0.512 | 1.21 |
| CN(C)CCOC(c1ccc(Cl)cc1)c1ccccn1 (centres undefined) [CarbinoxaMine Maleate] | 1.32 | 0.778 | 1.98 | 1.44 | 0.691 | 0.935 |
| Oc1ccc(-c2nc(-c3ccc(F)cc3)c(-c3ccncc3)[nH]2)cc1 | 1.58 | 0.841 | 1.39 | 1.38 | 2.99 | 2.17 |
| CN(C)C(=O)c1cc2cnc(Nc3ccc(N4CCNCC4)cn3)nc2n1C1CCCC1 | 2.35 | 1.67 | 1.46 | 3.9 | 1.9 | 1.81 |
| Cc1ccc(Cl)c(Nc2ccccc2C(=O)O)c1Cl [Meclofenamate Sodium] | 1.09 | 1.34 | 1.66 | 1.48 | 0.74 | 1.94 |
| Oc1cccc(O)c1 [Resorcinol] | 1.3 | 1.19 | 0.938 | 1.24 | 1.33 | 1.05 |
| Cc1[nH]c(/C=C2\C(=O)Nc3ccc(S(=O)(=O)N(C)c4cccc(Cl)c4)cc32)c(C)c1C(=O)N1CCN(C)CC1 | 2.57 | 3.08 | 2.03 | 2.51 | 1.47 | 3.13 |
| COC(=O)C1=CO[C@@H](O[C@@H]2O[C@H](CO)[C@@H](O)[C@H](O)[C@H]2O)[C@@H]2C(CO)=CC[C@H]12 [Geniposide] | 0.724 | 0.87 | 1.03 | 0.949 | 0.616 | 1.23 |
| O=C(O)Cc1ccccc1Nc1c(Cl)cccc1Cl [Diclofenac Potassium] | 1.38 | 0.427 | 0.963 | 1.35 | 1.1 | 0.893 |
| CCCCCCCCCCCCC[N+](C)(C)Cc1ccccc1 [Benzalkonium chloride] | 2.54 | 2.29 | 2.89 | 1.54 | 2.12 | 2.53 |
| NS(=O)(=O)Cc1noc2ccccc12 [Zonisamide] | 1.61 | 0.951 | 0.986 | 0.762 | 0.835 | 1.9 |
| CO/N=C1\C[C@]2(C[C@@H]3C[C@@H](C/C=C(\C)C[C@@H](C)/C=C/C=C4\CO[C@@H]5[C@H](O)C(C)=C[C@@H](C(=O)O3)[C@]45O)O2)O[C@H](/C(C)=C/C(C)C)[C@H]1C [Moxidectin] | 3.17 | 2.11 | 2.44 | 1.21 | 0.757 | 1.63 |
| Cc1ccc(Nc2nccc(N(C)c3ccc4c(C)n(C)nc4c3)n2)cc1S(N)(=O)=O | 2.42 | 2.34 | 1.99 | 2.87 | 1.93 | 1.6 |

| Compound | Euclidean distance (786-O) | Euclidean distance (A549) | Euclidean distance (DU145) | Euclidean distance (FB) | Euclidean distance (HEPG2) | Euclidean distance (OVCAR4) |
| --- | --- | --- | --- | --- | --- | --- |
| C[C@]12CC[C@@H]3c4ccc(O)cc4C[C@@H](CCCCCCCCC[S+]([O-])CCCC(F)(F)C(F)(F)F)[C@H]3[C@@H]1CC[C@@H]2O (some centres undefined) [Fulvestrant] | 1.83 | 1.67 | 0.894 | 1.18 | 0.76 | 1.56 |
| Cc1cc(C(C)(C)C)c(O)c(C(C)(C)C)c1 [Butylated hydroxytoluene] | 0.873 | 0.945 | 0.885 | 0.657 | 1.03 | 0.752 |
| COc1ccccc1N1CCN(CCN2C(=O)CC3(CCCC3)CC2=O)CC1 | 1.45 | 1.72 | 1.3 | 1.24 | 1.77 | 1.54 |
| C=CCc1ccccc1OCC(O)CNC(C)C (centres undefined) [Alprenolol hydrochloride] | 0.84 | 0.761 | 1.36 | 1.77 | 0.91 | 1.07 |
| CCS(=O)(=O)N1CCN(c2ccc(Nc3ncc(C(N)=O)c(NC4CC4)n3)cc2)CC1 | 2.57 | 3.03 | 3.16 | 2.62 | 2.51 | 3.39 |
| CC/C(=C(\c1ccc(O)cc1)c1ccc(OCCN(C)C)cc1)c1ccccc1 [4-Hydroxytamoxifen] | 3.21 | 2.74 | 2.16 | 2.61 | 4.31 | 2.89 |
| Nc1ccc(S(=O)(=O)Nc2ncccn2)cc1 [Sodium sulfadiazine] | 1.29 | 0.966 | 1.5 | 1.52 | 0.727 | 1.12 |
| Cc1cc(O)c(C(=O)N[C@@H](C(=O)N[C@@H]2C(=O)N3C(C(=O)O)=C(CSc4nnnn4C)CS[C@H]23)c2ccc(O)cc2)cn1 [Cefpiramide sodium] | 0.849 | 1.35 | 1.94 | 1.17 | 0.51 | 0.977 |
| CCOC(=O)[C@H](CCc1ccccc1)N[C@@H](C)C(=O)N1C(=O)N(C)C[C@H]1C(=O)O [Imidapril HCl] | 0.604 | 0.657 | 0.965 | 1.1 | 1.55 | 1.05 |
| CC(C)(C)c1[nH]cnc1/C=c1\[nH]c(=O)/c(=C/c2ccccc2)[nH]c1=O [Plinabulin (NPI-2358)] | 3.18 | 3.25 | 4.17 | 2.89 | 4.1 | 2.86 |
| COc1ccc(C2OCC3C(c4cc(OC)c(OC)c(OC)c4)OCC23)cc1OC (centres undefined) [Magnolin] | 0.904 | 0.78 | 1.05 | 1.02 | 0.56 | 0.966 |
| C=CC(=O)Nc1cc2c(Nc3ccc(F)c(Cl)c3)ncnc2cc1OCCCN1CCOCC1 [Canertinib (CI-1033)] | 1.57 | 2.51 | 1.4 | 1.25 | 0.69 | 2.05 |
| Cc1cccc(Oc2cnc(=O)[nH]c2)c1 | 1.47 | 1.3 | 1.39 | 1.47 | 0.543 | 0.931 |
| C[C@H]1COc2c(N3CCN(C)CC3)c(F)cc3c(=O)c(C(=O)O)cn1c23 [Levofloxacin hydrate] | 1.06 | 0.678 | 1.07 | 1.25 | 0.54 | 1.57 |
| CC1=NN(c2ccc(C)c(C)c2)C(=O)/C1=N\Nc1cccc(-c2cccc(C(=O)O)c2)c1O [Eltrombopag] | 2.4 | 1.81 | 3.38 | 2.71 | 3.89 | 2.45 |
| N[C@H](C(=O)O)[C@H](O)c1ccc(O)c(O)c1 [Droxidopa] | 0.967 | 0.876 | 0.724 | 0.744 | 1.01 | 0.873 |
| COc1ccc(/C=C\c2cc(OC)c(OC)c(OC)c2)cc1O [Combretastatin A4] | 3.46 | 3.33 | 3.91 | 2.81 | 4.14 | 2.83 |
| Cc1cc(Cn2cnc3c2CC(C(=O)O)N(C(=O)C(c2ccccc2)c2ccccc2)C3)ccc1N(C)C (centres undefined) | 0.67 | 1.03 | 1.03 | 1.08 | 0.529 | 0.828 |
| CC(C(=O)O)c1ccc(C(=O)c2cccs2)cc1 (centres undefined) [Suprofen] | 1.32 | 0.825 | 0.656 | 0.981 | 2.04 | 1.01 |
| CC1=C(C(=O)OC(C)C)C(c2cccc([N+](=O)[O-])c2)C(C(=O)OC2CN(C(c3ccccc3)c3ccccc3)C2)=C(N)N1 (centres undefined) [Azelnidipine] | 1.85 | 3.31 | 1.12 | 1.17 | 1.44 | 2.01 |
| Cn1cc(-c2nc(N[C@@H]3CCCC[C@@H]3N)c(F)c3c2C(=O)NC3)cn1 | 2.54 | 2.93 | 2.88 | 2.99 | 1.85 | 2.99 |
| Nc1ccc2ncnc(NCCc3ccc(Oc4ccccc4)cc3)c2c1 | 1.67 | 1.95 | 1.06 | 1.68 | 3.12 | 0.755 |
| CCOc1cc2ncc(C#N)c(Nc3ccc(F)c(Cl)c3)c2cc1NC(=O)/C=C/CN(C)C [Pelitinib (EKB-569)] | 2.29 | 3.19 | 4.45 | 4.45 | 2.63 | 2.82 |
| CCN(CC)CCCC(C)Nc1ccnc2cc(Cl)ccc12 (centres undefined) [Chloroquine Phosphate] | 3.74 | 3.04 | 2.7 | 4.77 | 3.32 | 3.09 |
